Where “and” joins values, the source holds several entries; their conditions need not be identical. Equal values may be shown once. Out of some 5,500 compounds screened, about 2,000 (36%) were called active. Inconclusive results (about 18%) are left out. Cut-off read from the data, not from the text of the source: active = normalized growth mostly below about 0.91 (no sharp cut-off); inconclusive = no clear call, values can overlap the other calls; inactive = mostly above about 0.92. Some of the results follow.
Assay: chemical genetic growth profiling, strain panel (AID 1159580);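 note: tested at 20 µM; growth read once vehicle control cultures reached saturation at 30 °C; 1 = growth at the plate median or of vehicle wells; lower values mean less growth of the strain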
Details: S. cerevisiae deletion strains, growth OD

Measured: normalized growth

C=C1C(=O)O[C@@H]2C3O[C@]3(C)CC/C=C(\C)CC[C@@H]12 (stereo partly specified)
0.446 (active) and 0.99 (inactive): locus YJL095W, strain BCK1, stronger effect = lower value
active: locus YAL013W, strain DEP1, stronger effect = lower value 0.878 | locus YCL029C, strain bik1, stronger effect = lower value 0.905 | locus YDL035C, strain GPR1, stronger effect = lower value 0.838 | locus YDL074C, strain BRE1, stronger effect = lower value 0.671 | locus YDL101C, strain DUN1, stronger effect = lower value 0.87 | locus YDL192W, strain arf1, stronger effect = lower value 0.729 | locus YDR101C, strain arx1, stronger effect = lower value 0.864 | locus YDR137W, strain rgp1, stronger effect = lower value 0.556 | locus YDR162C, strain NBP2, stronger effect = lower value 0.455 | locus YDR318W, strain mcm21, stronger effect = lower value 0.739 | locus YDR388W, stronger effect = lower value 0.901 | locus YDR392W, strain spt3, stronger effect = lower value 0.532 | locus YDR502C, strain sam2, stronger effect = lower value 0.818 | locus YEL061C, strain CIN8, stronger effect = lower value 0.86 | locus YER110C, stronger effect = lower value 0.879 | locus YER155C, strain BEM2, stronger effect = lower value 0.798 | locus YER167W, strain BCK2, stronger effect = lower value 0.694 | locus YGL086W, strain mad1, stronger effect = lower value 0.792 | locus YGL248W, strain PDE1, stronger effect = lower value 0.879 | locus YGR078C, strain PAC10, stronger effect = lower value 0.695 | locus YGR135W, strain pre9, stronger effect = lower value 0.749 | locus YGR229C, strain SMI1, stronger effect = lower value 0.396 | locus YHR079C, strain IRE1 (second series), stronger effect = lower value 0.861 | locus YHR129C, strain ARP1, stronger effect = lower value 0.801 | locus YIL066C, strain RNR3, stronger effect = lower value 0.7 | locus YIL073C, strain SPO22, stronger effect = lower value 0.588 | locus YIR030C, strain dcg1, stronger effect = lower value 0.912 | locus YJL168C, strain set2, stronger effect = lower value 0.914 | locus YJL187C, strain SWE1 (second series), stronger effect = lower value 0.866 | locus YJR043C, strain POL32, stronger effect = lower value 0.752
inactive: locus YAL021C, strain ccr4, stronger effect = lower value 0.967 | locus YAL026C, strain drs2, stronger effect = lower value 0.914 | locus YAL030W, strain snc1, stronger effect = lower value 0.983 | locus YBL061C, strain skt5, stronger effect = lower value 1.01 | locus YBR009C, strain hhf1, stronger effect = lower value 0.977 | locus YBR021W, strain FUR4, stronger effect = lower value 1.06 | locus YBR023C, strain chs3, stronger effect = lower value 0.964 | locus YBR171W, strain sec66, stronger effect = lower value 0.975 | locus YBR229C, strain ROT2, stronger effect = lower value 0.941 | locus YBR231C, strain swc5, stronger effect = lower value 1.01 | locus YBR279W, strain paf1, stronger effect = lower value 0.948 | locus YCL011C, strain gbp2, stronger effect = lower value 0.978 | locus YCL016C, strain dcc1, stronger effect = lower value 0.946 | locus YCL069W, strain vba3, stronger effect = lower value 1 | locus YCR088W, strain abp1, stronger effect = lower value 0.983 | locus YDL005C, strain med2, stronger effect = lower value 0.989 | locus YDL040C, strain nat1, stronger effect = lower value 0.993 | locus YDL134C, strain PPH21, stronger effect = lower value 0.903 | locus YDL185W, strain tfp1, stronger effect = lower value 0.913 | locus YDR001C, strain nth1, stronger effect = lower value 0.997 | locus YDR069C, strain doa4, stronger effect = lower value 0.981 | locus YDR150W, strain NUM1, stronger effect = lower value 0.917 | locus YDR159W, strain sac3, stronger effect = lower value 1.02 | locus YDR195W, strain ref2 1.06 | locus YDR297W, strain sur2, stronger effect = lower value 0.998 | locus YDR334W, strain swr1, stronger effect = lower value 0.987 | locus YDR335W, strain msn5, stronger effect = lower value 0.976 | locus YEL003W, strain gim4, stronger effect = lower value 0.973 | locus YEL037C, strain rad23, stronger effect = lower value 0.992 | locus YEL061C, strain CIN8 (second series), stronger effect = lower value 1 | locus YER015W, strain faa2, stronger effect = lower value 0.993 | locus YER016W, strain bim1, stronger effect = lower value 0.997 | locus YER111C, strain swi4, stronger effect = lower value 0.992 | locus YER155C, strain BEM2 (second series), stronger effect = lower value 0.888 | locus YFR010W, strain ubp6, stronger effect = lower value 0.992 | locus YGL078C, strain dbp3, stronger effect = lower value 0.937 | locus YGL167C, strain pmr1, stronger effect = lower value 0.97 | locus YGL173C, strain kem1, stronger effect = lower value 0.956 | locus YGL227W, strain vid30, stronger effect = lower value 0.999 | locus YGL240W, strain doc1, stronger effect = lower value 0.962 | locus YGL253W, strain hxk2, stronger effect = lower value 0.963 | locus YGR252W, strain gcn5, stronger effect = lower value 0.771 | locus YHR013C, strain ard1, stronger effect = lower value 0.894 | locus YHR027C, strain rpn1, stronger effect = lower value 0.991 | locus YHR079C, strain IRE1, stronger effect = lower value 0.966 | locus YHR094C, strain hxt1, stronger effect = lower value 0.934 | locus YHR142W, strain chs7, stronger effect = lower value 0.962 | locus YHR200W, strain rpn10, stronger effect = lower value 0.924 | locus YIL125W, strain kgd1, stronger effect = lower value 0.937 | locus YJL092W, strain hpr5, stronger effect = lower value 0.987 | locus YJL095W, strain BCK1 (second series), stronger effect = lower value 0.976 | locus YJL115W, strain asf1, stronger effect = lower value 0.991 | locus YJL129C, strain trk1, stronger effect = lower value 1 | locus YJL134W, strain LCB3, stronger effect = lower value 0.943 | locus YJL154C, strain vps35, stronger effect = lower value 0.998 | locus YJL164C, strain tpk1, stronger effect = lower value 0.95 | locus YJL166W, strain qcr8, stronger effect = lower value 0.961 | locus YJL187C, strain SWE1, stronger effect = lower value 0.963 | locus YJR066W, strain TOR1, stronger effect = lower value 0.937
0.722 (active) and 0.968 (inactive): locus YHR030C, strain SLT2, stronger effect = lower value
